The panel holds about 83,000 compounds, 20% with a hit somewhere; the sample as a whole holds those more often.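 96-well plates, one dose, 48 hours. Percent growth reported; active if below 10.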 Values without a mark were called inactive. Calls of active or inactive are those of the source.

What all share (test): NCI-60 one-dose screen, 48 h (100 = growth as untreated, 0 = no growth, -100 = all killed)
Common to all, as to details: 10 µM unless noted

Experiment [1] has as its system DU-145 prostate.
Experiment [2] concerns K-562 leukemia.
Experiment [3] deals with MALME-3M melanoma.
For experiment [4], the system named is MDA-MB-231 breast.
Experiment [5] relates to RXF 393 renal.
Experiment [6] concerns SF-268 CNS.
In experiment [7] the test system is SF-295 CNS.
Experiment [8] has as its system SF-539 CNS.
Experiment [9] has as its system UACC-257 melanoma.
For experiment [10], the system named is M14 melanoma.

With `Cc1ccc(NS(=O)(=O)c2ccc(-c3cnc(C4CC4)o3)cc2)cc1C`, the growth is 14.4% in experiment [1]; 9.36% (active) in [2]; 42.6% in experiment [3]; 40.1% in [4]; -3.66% (active) in [5]; 52% in experiment [6]. Besides, the growth in [7] is 10.3%; in experiment [8] it was -13.6% (active); in [9] it was 49.8%.
`CC(C)C1=C[C@@]23CC[C@@H]4[C@](C)(CCC[C@@]4(C)C(=O)N4CCCNCC4)[C@H]2C[C@@H]1[C@H]1C(=O)CCC(=O)[C@H]13`: the growth in experiment [1] is 114%; in [2] it was 93.5%; in experiment [3] it was 99.9%; in [4] it was 109%; in experiment [5] it was 104%; in experiment [6] it was 97.8%. In addition, the growth in [7] is 93.7%; in [8], 93.7%; in [9] it was 106%.
With `C=C(C)C(=O)Nc1ccc(NC(C)C)cc1`, the growth in experiment [1] is 133%; in experiment [2], 134%; in experiment [3], 220%; in experiment [4] it was 123%; in experiment [5] it was 29.7%; in experiment [6], 107%. The growth is 147% in experiment [7], 100% in [8], -7.29% (active) in experiment [9] and 101% in [10].
For the compound `CCCN1CCN(c2ccc3nc(-c4ccc5nc(-c6ccc(OCC)cc6)[nH]c5c4)[nH]c3c2)CC1`, the growth in experiment [1] is 21.2%; in experiment [2], -47.4% (active); in experiment [3], 0.636% (active); in experiment [4] it was 84.8%; in experiment [5], -31.3% (active); in experiment [6] it was 68.6%. In addition, the values for the growth in experiment [7], in [8] and in [9] were 41.4%, 58.3% and 39.7%, respectively.
On to `N#Cc1c(-c2ccc(Cl)cc2)nc(N=Nc2c(O)[nH]c3ccc(Cl)cc23)nc1N1CCOCC1`, for which the growth in [1] was 103%; in experiment [2], 116%; in experiment [3], 88.8%; in experiment [4], 82.9%; in experiment [5] it was 95.7%; in experiment [6], 95.8%. Further, the growth in experiment [7] was 102%; in experiment [8] it was 97.8%; in experiment [9], 107%.
Regarding `COc1ccc(Nc2nc(SC)nc(-c3cccc([N+](=O)[O-])c3)c2C#N)cc1`, the growth in experiment [1] was 80.6%; in experiment [2], 93.6%; in experiment [3], 61.7%; in experiment [4], 45.1%; in experiment [5] it was 60%; in experiment [6] it was 71.6%. The growth in [7] was 69.3%; in experiment [8], 69%; in experiment [9], 89.5%.
Regarding `N#CN1CC[C@H](C(=O)Nc2cc3cc(C(N)=O)ccc3cn2)C1`, the growth was 7.18% (active) in [1]; 2.99% (active) in [2]; -21.8% (active) in [3]; -0.49% (active) in experiment [4]; -52.3% (active) in experiment [5]; -9.68% (active) in experiment [6]. Also, the growth in experiment [7] was 2.85% (active); in [8], -35.9% (active); in [9] it was -27.9% (active); in [10] it was -26.5% (active).
With `O=CNc1ccc2c(c1)Cc1cccc(NC=O)c1-2`, the growth in experiment [1] is 106%; in [2], 104%; in experiment [3] it was 106%; in experiment [4] it was 83.5%; in experiment [5] it was 103%; in experiment [6] it was 94.2%. In addition, the growth is 111% in experiment [7], 101% in [8], 93.4% in experiment [9] and 91.2% in experiment [10].
As to `O=C1NC(=O)C(c2ccc(Cl)cc2Cl)N1` (configuration not stated), the growth in [1] was 112%; in [2], 102%; in experiment [3] it was 106%; in experiment [4] it was 101%; in experiment [5], 117%; in experiment [6], 106%. In addition, the growth is 110% in [7], 115% in experiment [8] and 112% in experiment [9].
As to `COc1cc(C=Nc2oc(-c3ccccc3)c(-c3ccccc3)c2C#N)cc(CN2CCCCC2)c1O`, the growth in experiment [1] is 107%; in experiment [2] it was 102%; in [3] it was 110%; in [4] it was 106%; in [5] it was 104%; in experiment [6], 94.9%. In addition, the growth in [7] was 102%; in experiment [8], 101%; in experiment [9], 116%.
Regarding `COc1ccc(/C=C/C(=O)c2ccc(O)c(CN3CCN(c4cc5c(cc4F)c(=O)c(C(=O)O)cn5C4CC4)CC3)c2)cc1`, the growth in experiment [1] is 27.8%; in experiment [2], 20.3%; in experiment [3], 30.4%; in [4] it was 50.6%; in experiment [5], 28.3%; in experiment [6], 30.3%. Moreover, the growth in experiment [7] is 13.1%; in experiment [8], 18.8%; in [9] it was 42%; in experiment [10] it was 30.9%.
On to `COc1cc(-c2nc3ccccc3[nH]2)ccc1OCC(=O)N=Nc1c(O)[nH]c2ccc(Cl)cc12`, for which the growth in experiment [1] was -37.8% (active); in experiment [2] it was -25.4% (active); in experiment [3], -66.9% (active); in experiment [4], -87.4% (active); in experiment [5], -56.5% (active); in [6] it was -72.9% (active). Moreover, the growth was -68.8% (active) in [7], -83.9% (active) in experiment [8] and -18.7% (active) in experiment [9].

Values taken from PubChem BioAssay (NCI).
